# Laboratory results reported in PubChem BioAssay.
# Several values for one entry are separate records, joined by “and”; a condition that tells them apart may be missing. Equal entries are not always repeated. Inconclusive results are not listed. Activity calls are given as the source filed them.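 Rule for the calls, unless noted: active = at least 20% inhibition of 6-phosphogluconate dehydrogenase activity; inactive = the rest.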
# Tests used:
# [1] = compounds altering viability of human ES cells (AID 493140; call rule not given here;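 note: cells exposed to compounds for four days before counting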); conditions: human embryonic stem cell survival screen; stronger effect = higher value
# [2] = P. berghei load reduction in hepatocytes – cell-based, HepG2, luciferase luminescence, HepG2 viability, primary screen (AID 624349; in the data active = parasite load remaining mostly below about 12%, no sharp cut-off; inactive = mostly above about 10%;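 note: 100% = mean of DMSO negative control wells on the same plate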); conditions: P. berghei liver stage in HepG2, luciferase luminescence, concentration not given here; parasite load remaining: stronger effect = lower value; viability: measured here: HepG2 viability without parasites
# [3] = biological target: 6-phosphogluconate dehydrogenase, decarboxylating (Homo sapiens) (UniProt P52209); experiment: inhibition of human phosphogluconate dehydrogenase – biochemical, recombinant enzyme, NADPH absorbance, primary screen (AID 1159550); conditions: recombinant 6PGD, NADPH absorbance 341 nm; at 10 µM; stronger effect = higher value
# Chain of 6-phosphogluconate dehydrogenase, decarboxylating (Homo sapiens) (P52209 whole entry, looked up): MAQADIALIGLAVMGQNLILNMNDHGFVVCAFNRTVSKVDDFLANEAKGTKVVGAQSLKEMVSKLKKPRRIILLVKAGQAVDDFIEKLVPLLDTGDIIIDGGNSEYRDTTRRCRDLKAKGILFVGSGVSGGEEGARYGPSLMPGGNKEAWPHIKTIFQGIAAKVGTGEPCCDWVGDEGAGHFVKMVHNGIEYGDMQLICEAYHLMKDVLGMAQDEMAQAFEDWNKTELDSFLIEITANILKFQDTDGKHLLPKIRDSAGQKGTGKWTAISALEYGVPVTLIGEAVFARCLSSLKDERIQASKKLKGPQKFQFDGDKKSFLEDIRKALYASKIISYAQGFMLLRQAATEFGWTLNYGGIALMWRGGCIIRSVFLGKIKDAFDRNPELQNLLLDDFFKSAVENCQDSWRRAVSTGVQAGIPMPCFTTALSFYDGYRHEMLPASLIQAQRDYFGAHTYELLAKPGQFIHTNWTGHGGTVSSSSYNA
# [4] = biological target: NAD(+) hydrolase SARM1 (Homo sapiens) (UniProt Q6SZW1); experiment: blocking NAD cleavage by SARM1 SAM-TIR – cell lysate, NAD-Glo luminescence (AID 1508614;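 active = compound whose remaining NAD level is above about 45 nM, limit read from the data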;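 note: higher remaining NAD means stronger inhibition of SARM1 NADase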); conditions: SAM-TIR HEK293T lysate NADase, at 1 µM, stronger effect = higher value
# Chain of NAD(+) hydrolase SARM1 (Homo sapiens) (Q6SZW1 whole entry, looked up, the tested form may be a part): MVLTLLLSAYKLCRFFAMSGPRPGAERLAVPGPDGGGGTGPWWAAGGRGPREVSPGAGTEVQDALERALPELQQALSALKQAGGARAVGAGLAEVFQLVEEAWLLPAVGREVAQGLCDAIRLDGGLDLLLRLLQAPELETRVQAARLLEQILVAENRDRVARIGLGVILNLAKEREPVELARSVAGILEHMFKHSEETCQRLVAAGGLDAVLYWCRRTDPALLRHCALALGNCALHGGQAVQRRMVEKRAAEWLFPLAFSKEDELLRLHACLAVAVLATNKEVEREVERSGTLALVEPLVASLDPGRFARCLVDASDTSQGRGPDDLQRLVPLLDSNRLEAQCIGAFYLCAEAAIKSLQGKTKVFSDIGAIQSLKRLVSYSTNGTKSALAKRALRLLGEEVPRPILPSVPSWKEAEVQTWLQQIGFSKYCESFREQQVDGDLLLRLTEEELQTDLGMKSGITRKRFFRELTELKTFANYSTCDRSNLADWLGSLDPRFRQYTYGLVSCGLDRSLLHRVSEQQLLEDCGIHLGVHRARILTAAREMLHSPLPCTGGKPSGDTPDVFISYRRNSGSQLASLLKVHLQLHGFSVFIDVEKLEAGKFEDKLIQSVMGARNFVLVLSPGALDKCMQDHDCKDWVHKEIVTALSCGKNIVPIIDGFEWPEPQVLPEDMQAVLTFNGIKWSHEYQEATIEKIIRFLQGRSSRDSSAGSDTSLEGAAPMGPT
# [5] = biological target: Mitogen-activated protein kinase 7 (Homo sapiens) (UniProt Q13164); experiment: Gal4-ERK5 driven luciferase induction – cell-based, HTS, primary screen (AID 1508626;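 active = luciferase signal above three times the same-plate solvent-only control wells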;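 note: luciferase driven by Gal4-ERK5 fusion binding five Gal4 sites before minimal TATA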); conditions: HeLa Gal4-ERK5 transactivation, 18 h, at 5 µM, stronger effect = higher value
# Chain of Mitogen-activated protein kinase 7 (Homo sapiens) (Q13164 whole entry, looked up, the tested form may be a part): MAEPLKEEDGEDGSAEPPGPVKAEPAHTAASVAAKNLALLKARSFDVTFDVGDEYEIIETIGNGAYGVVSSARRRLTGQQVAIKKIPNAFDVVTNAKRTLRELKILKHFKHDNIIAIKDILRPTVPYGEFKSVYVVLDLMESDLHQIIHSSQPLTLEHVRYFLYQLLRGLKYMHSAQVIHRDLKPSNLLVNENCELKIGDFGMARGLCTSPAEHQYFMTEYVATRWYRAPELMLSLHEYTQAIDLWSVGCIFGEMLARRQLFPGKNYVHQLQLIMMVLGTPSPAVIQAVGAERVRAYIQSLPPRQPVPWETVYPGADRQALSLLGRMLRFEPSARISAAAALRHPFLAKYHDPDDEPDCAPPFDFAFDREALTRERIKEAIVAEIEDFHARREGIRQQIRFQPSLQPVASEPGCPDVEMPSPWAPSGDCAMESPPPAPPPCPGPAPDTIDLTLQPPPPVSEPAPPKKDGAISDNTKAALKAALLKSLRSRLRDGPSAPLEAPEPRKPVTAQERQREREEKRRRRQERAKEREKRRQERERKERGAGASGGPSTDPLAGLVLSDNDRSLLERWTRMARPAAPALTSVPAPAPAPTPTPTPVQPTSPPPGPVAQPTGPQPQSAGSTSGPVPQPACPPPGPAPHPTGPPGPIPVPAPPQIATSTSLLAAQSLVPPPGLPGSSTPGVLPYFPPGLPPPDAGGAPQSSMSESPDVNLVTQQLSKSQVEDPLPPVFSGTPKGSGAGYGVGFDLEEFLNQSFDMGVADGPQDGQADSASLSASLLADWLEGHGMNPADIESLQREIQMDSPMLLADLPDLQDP
# [6] = biological target: ATP-dependent translocase ABCB1 (Homo sapiens) (UniProt P08183); experiment: P-glycoprotein substrate transport blockade – cell-based (AID 377; in the data active = fluorescence slope change above about 50%); conditions: MDR1-expressing cells, fluorescent substrate accumulation slope; stronger effect = higher value; concentration not given here
# Chain of ATP-dependent translocase ABCB1 (Homo sapiens) (P08183 whole entry, looked up): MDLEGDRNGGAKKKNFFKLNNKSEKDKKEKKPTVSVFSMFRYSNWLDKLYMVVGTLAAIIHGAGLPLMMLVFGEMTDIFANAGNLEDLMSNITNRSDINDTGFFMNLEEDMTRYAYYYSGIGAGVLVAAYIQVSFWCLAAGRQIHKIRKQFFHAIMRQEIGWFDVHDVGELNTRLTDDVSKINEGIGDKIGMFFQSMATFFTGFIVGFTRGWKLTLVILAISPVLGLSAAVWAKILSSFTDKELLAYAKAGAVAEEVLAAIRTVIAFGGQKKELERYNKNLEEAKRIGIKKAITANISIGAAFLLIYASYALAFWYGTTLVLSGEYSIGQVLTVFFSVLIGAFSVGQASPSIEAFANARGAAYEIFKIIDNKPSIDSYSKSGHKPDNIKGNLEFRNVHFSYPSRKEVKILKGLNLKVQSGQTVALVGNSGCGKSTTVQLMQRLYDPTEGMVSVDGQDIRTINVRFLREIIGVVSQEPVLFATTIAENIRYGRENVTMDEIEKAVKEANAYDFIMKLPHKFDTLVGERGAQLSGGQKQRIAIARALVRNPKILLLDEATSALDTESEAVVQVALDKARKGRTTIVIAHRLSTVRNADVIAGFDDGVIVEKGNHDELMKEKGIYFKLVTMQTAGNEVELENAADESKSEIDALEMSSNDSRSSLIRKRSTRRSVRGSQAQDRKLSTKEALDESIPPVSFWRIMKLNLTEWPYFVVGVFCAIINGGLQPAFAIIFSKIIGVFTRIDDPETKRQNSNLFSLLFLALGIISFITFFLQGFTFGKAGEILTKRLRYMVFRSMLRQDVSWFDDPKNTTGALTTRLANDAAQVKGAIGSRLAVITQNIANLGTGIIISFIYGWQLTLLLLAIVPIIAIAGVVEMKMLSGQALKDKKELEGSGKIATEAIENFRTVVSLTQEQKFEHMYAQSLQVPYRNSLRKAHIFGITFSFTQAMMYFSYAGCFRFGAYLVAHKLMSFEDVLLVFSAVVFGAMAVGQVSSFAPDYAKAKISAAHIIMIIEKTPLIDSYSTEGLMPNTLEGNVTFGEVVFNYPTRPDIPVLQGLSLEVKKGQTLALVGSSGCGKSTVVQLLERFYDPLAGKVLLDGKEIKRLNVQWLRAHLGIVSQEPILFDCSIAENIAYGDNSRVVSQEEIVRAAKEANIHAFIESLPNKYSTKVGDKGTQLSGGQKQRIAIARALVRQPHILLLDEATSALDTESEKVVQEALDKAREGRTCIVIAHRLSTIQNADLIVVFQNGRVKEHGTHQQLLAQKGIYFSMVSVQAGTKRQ
# [7] = viability loss with induced miR-34 in A549 – imaging, A549 dox-inducible miR-34, nuclei and caspase counts, primary screen (AID 1347080;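 active = compounds whose cell count with miR-34 switched on is under 0.7 times the count with it off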); conditions: A549 miR-34 inducible, Hoechst nuclei count, 48 h
compound,measurement,setting,value
CC(=O)OCC(=O)[C@@]1(O)CC[C@H]2[C@@H]3CCC4=CC(=O)CC[C@]4(C)[C@@]3(F)[C@@H](O)C[C@@]21C,survival,[1],16.7 (inactive)
same,parasite load remaining,[2],136% (inactive)
same,viability,[2],91.3%
same,inhibition,[3],-10.7% (inactive)
same,remaining NAD,[4],10 nM (inactive)
same,luciferase signal,[5],84 AU (inactive)
COC(=O)[C@H]1[C@H]2C[C@H]3c4[nH]c5ccccc5c4CCN3C[C@@H]2CC[C@@H]1O,fluorescence slope change,[6],53.3% (active)
same,survival,[1],13.8 (inactive)
same,parasite load remaining,[2],108% (inactive) and 79.2% (inactive)
same,viability,[2],116% and 77.6%
same,inhibition,[3],7.89% (inactive)
same,fold change,"[7]; stronger effect = lower value, cell number ratio, induced over uninduced",0.836 (inactive)
same,fold change,[7]; measured here: relative caspase fold change +Dox/-Dox,1.95
same,cell count,"[7]; measured here: total cells with miR-34 induction, stronger effect = lower value",8660
same,cell count,[7]; measured here: total cells without miR-34 induction,10400
same,luciferase signal,[5],44 AU (inactive)
O=C(OC[C@H]1O[C@@H](OC(=O)c2cc(O)c(O)c(OC(=O)c3cc(O)c(O)c(O)c3)c2)[C@H](OC(=O)c2cc(O)c(O)c(OC(=O)c3cc(O)c(O)c(O)c3)c2)[C@@H](OC(=O)c2cc(O)c(O)c(OC(=O)c3cc(O)c(O)c(O)c3)c2)[C@@H]1OC(=O)c1cc(O)c(O)c(OC(=O)c2cc(O)c(O)c(O)c2)c1)c1cc(O)c(O)c(OC(=O)c2cc(O)c(O)c(O)c2)c1,inhibition,[3],12.6% (inactive)
same,remaining NAD,[4],10 nM (inactive)
same,luciferase signal,[5],32 AU (inactive)
CN(C)CC/C=C1/c2ccccc2Sc2ccc(Cl)cc21,fluorescence slope change,[6],115% (active)
same,survival,[1],1.25 (inactive)
same,parasite load remaining,[2],63.4% (inactive)
same,viability,[2],75.2%
same,inhibition,[3],-16.6% (inactive)
same,remaining NAD,[4],10 nM (inactive)
CC(C)CCC[C@@H](C)[C@H]1CC[C@H]2[C@@H]3C[C@@H](O)[C@@]4(O)C[C@@H](O)CC[C@]4(C)[C@H]3CC[C@]12C,inhibition,[3],-2.71% (inactive)
same,luciferase signal,[5],88 AU (inactive)
C[C@H]1[C@H](C)CC[C@]2(CO)CC[C@]3(C)C(=CC[C@@H]4[C@@]5(C)CC[C@H](O)C(C)(C)[C@@H]5CC[C@]43C)[C@H]12,inhibition,[3],-50.4% (inactive)
same,luciferase signal,[5],52 AU (inactive)
CC(=O)O[C@H]1CC[C@@]2(C)C(=CC=C3[C@@H]4CC[C@H]([C@H](C)/C=C/[C@H](C)C(C)C)[C@@]4(C)CC[C@@H]32)C1,inhibition,[3],14.6% (inactive)
same,luciferase signal,[5],72 AU (inactive)
CC(=O)O[C@@H]1CC(=O)[C@@]2(C)C(CC(=O)[C@]3(C)C2CC[C@@]2(C)[C@H](c4ccoc4)OC(=O)C4OC423)C1(C)C (stereo not given in full),inhibition,[3],9.95% (inactive)
same,luciferase signal,[5],24 AU (inactive)
OC[C@H]1O[C@@](CO)(O[C@H]2O[C@H](CO)[C@@H](O)[C@H](O)[C@H]2O)[C@@H](O[C@H]2O[C@H](CO)[C@@H](O)[C@H](O)[C@H]2O)[C@@H]1O,inhibition,[3],15.1% (inactive)
same,luciferase signal,[5],60 AU (inactive)
C=C1C2CCC3(C)C(c4ccoc4)OC(=O)CC13OC1CC(OC(C)=O)C(C)(C)C(CC(=O)OC)C12C (stereo not given),inhibition,[3],5.49% (inactive)
same,luciferase signal,[5],56 AU (inactive)
C[C@@H]1CC[C@H]2[C@](C)(CO)[C@@H](O)CC[C@]2(C)[C@@]12CC[C@@](CO)(CCO)O2,inhibition,[3],-5.82% (inactive)
same,luciferase signal,[5],48 AU (inactive)
COC(=O)C[C@H]1C(C)(C)[C@@H](O)[C@@H]2CC3=C4C=C(OC)O[C@@H](c5ccoc5)[C@]4(C)CCC3[C@@]1(C)C2=O (stereo not given in full),inhibition,[3],1.56% (inactive)
same,luciferase signal,[5],28 AU (inactive)
COC(=O)C(O)c1ccccc1 (stereo not given),inhibition,[3],1.31% (inactive)
same,luciferase signal,[5],28 AU (inactive)
COc1cc(C/C=C/c2ccccc2)c(OC)cc1O,inhibition,[3],9.29% (inactive)
same,luciferase signal,[5],56 AU (inactive)
COc1ccc(-c2cc(=O)c3c(O)c(OC)c(O[C@@H]4O[C@H](CO[C@@H]5O[C@@H](C)[C@H](O)[C@@H](O)[C@H]5O)[C@@H](O)[C@H](O)[C@H]4O)cc3o2)cc1,inhibition,[3],-2.78% (inactive)
same,luciferase signal,[5],76 AU (inactive)
COc1cc(OC)c2c(=O)c(-c3ccccc3)coc2c1,inhibition,[3],10.4% (inactive)
same,luciferase signal,[5],68 AU (inactive)
Cn1c(=O)[nH]c2nc[nH]c2c1=O,inhibition,[3],-4.63% (inactive)
same,luciferase signal,[5],56 AU (inactive)
C=C1[C@@H]([C@@]2(C)C=CC(=O)C(C)(C)[C@@H]2CC(=O)OC)CC[C@@]2(C)C(c3ccoc3)OC(=O)[C@H]3O[C@]132 (stereo not given in full),inhibition,[3],0.696% (inactive)
same,luciferase signal,[5],20 AU (inactive)
COc1cc2ccc(=O)oc2c(O)c1O,inhibition,[3],13.8% (inactive)
same,luciferase signal,[5],76 AU (inactive)
